Here are results for nine compounds from PubChem BioAssay (NCI).

The panel holds about 79,000 compounds, 15% with a hit somewhere; the sample as a whole holds those more often. Unmarked numbers belong to inactive results. Activity calls are given as the source filed them. Cut-off read from the data, not from the text of the source: active = growth inhibition above about 70%; inactive = the rest.

Test [1] is described as follows: NCI Yeast Anticancer Drug Screen. Data for the rad50 strain (AID 155).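 Note: 0% = growth of vehicle-only cultures of the same strain.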 The note with it: S. cerevisiae rad50 strain growth inhibition, stronger effect = higher value. The essentials:
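Readout: growth inhibition relative to vehicle-treated cultures. Compound exposure was carried out in a genetically defined yeast strain deficient in DNA damage repair.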

A short description of test [2]: NCI Yeast Anticancer Drug Screen. Data for the mec2-1 strain (AID 157). As to conditions: S. cerevisiae mec2-1 strain, stronger effect = higher value. The essentials: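 Readout is yeast growth inhibition, normalised to vehicle-treated controls, in the mec2-1 strain exposed to compound.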
Test [3] can be described thus: NCI Yeast Anticancer Drug Screen. Data for the sgs1 mgt1 strain (AID 161).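 Note: 0% = growth of cultures given vehicle only.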 The note with it: S. cerevisiae sgs1 mgt1 strain, stronger effect = higher value. The essentials:
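Percent growth inhibition was derived by comparing compound-exposed mutant yeast with vehicle-exposed cultures. The strain carries alterations in DNA damage repair.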

The nature of test [4]: NCI Yeast Anticancer Drug Screen. Data for the cln2 rad14 strain (AID 165).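 Note: 0% = growth equal to vehicle treated cultures.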 As to conditions: S. cerevisiae cln2 rad14 strain, stronger effect = higher value. The essentials:
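Relative to vehicle controls, growth inhibition of compound-treated cln2 rad14 yeast was recorded.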

Test [5] in a line: NCI Yeast Anticancer Drug Screen. Data for the bub3 strain (AID 167). The note with it: S. cerevisiae bub3 mutant strain, stronger effect = higher value. The essentials: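 Readout: yeast growth inhibition, expressed relative to vehicle-only wells. The test organism is a mutant strain from a panel with lesions in DNA repair or checkpoint genes.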
The nature of test [6]: NCI Yeast Anticancer Drug Screen. Data for the mlh1 rad18 strain (AID 175). The note with it: S. cerevisiae mlh1 rad18 strain growth inhibition, stronger effect = higher value. The essentials:
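Test agents were incubated with a yeast strain of defined genotype (DNA damage repair defect). Inhibition of growth was derived by comparison with vehicle-exposed cultures.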

Where [7] appears, read: at 5.0 µM (retest, dose inferred, filed as 0.5).
The mark [8] stands for this setting: at 50.0 µM (retest, dose inferred, filed as 5.0).

With `COC(=O)C([NH-])c1ccccc1.COC(=O)C([NH-])c1ccccc1.[Cl][Pt+2][Cl]` (configuration not stated), the growth inhibition in test [1] (setting [7]) is 16%; in test [1] (setting [8]), 81% (active); in test [1] (at 50.0 µM) it was 69%; in test [2] (setting [7]) it was 11%; in test [2] (setting [8]), 37%; in test [2] (at 50.0 µM), 46.9%. Further, the growth inhibition in test [3] (setting [7]) is 39%; in test [3] (setting [8]), 76% (active); in test [3] (at 50.0 µM), 76.3% (active); in test [4] (setting [7]) it was 0%; in test [4] (setting [8]) it was 43%; in test [4] (at 50.0 µM), 58%. Besides, the growth inhibition in test [5] (setting [7]) was 5%; in test [5] (setting [8]), 27%; in test [5] (at 50.0 µM) it was 30.2%; in test [6] (setting [7]) it was 21%; in test [6] (setting [8]), 60%; in test [6] (at 50.0 µM), 76.7% (active).
For the compound `CC(C)(C)c1ccc(O)c(C2CCCCC2)c1`, the growth inhibition in test [1] (setting [7]) is 5%; in test [1] (setting [8]), 99% (active); in test [1] (at 50.0 µM), 99.3% (active); in test [2] (setting [7]), -3%; in test [2] (setting [8]), 100% (active); in test [2] (at 50.0 µM) it was 99.7% (active). Further, the growth inhibition is -1% in test [3] (setting [7]); 99% (active) in test [3] (setting [8]); 99.5% (active) in test [3] (at 50.0 µM); -3% in test [4] (setting [7]); 99% (active) in test [4] (setting [8]); 99.5% (active) in test [4] (at 50.0 µM). Also, the growth inhibition in test [5] (setting [7]) was 2%; in test [5] (setting [8]) it was 99% (active); in test [5] (at 50.0 µM), 96.4% (active); in test [6] (setting [7]) it was -1%; in test [6] (setting [8]), 100% (active); in test [6] (at 50.0 µM) it was 99% (active).
With `O=C(CCN1CCCCC1)/C(=C\c1ccc(Cl)cc1)c1ccccc1`, the growth inhibition was 5% in test [1] (setting [7]); 95% (active) in test [1] (setting [8]); 99% (active) in test [1] (at 50.0 µM); 7% in test [2] (setting [7]); 99% (active) in test [2] (setting [8]); 99.4% (active) in test [2] (at 50.0 µM). Besides, the growth inhibition is 37% in test [3] (setting [7]); 100% (active) in test [3] (setting [8]); 99.3% (active) in test [3] (at 50.0 µM); 14% in test [4] (setting [7]); 91% (active) in test [4] (setting [8]); 99.1% (active) in test [4] (at 50.0 µM). The growth inhibition is 20% in test [5] (setting [7]); 98% (active) in test [5] (setting [8]); 99% (active) in test [5] (at 50.0 µM); 16% in test [6] (setting [7]); 99% (active) in test [6] (setting [8]); 99.2% (active) in test [6] (at 50.0 µM).
For the compound `S=C(NCCNC(=S)[S][Sn]([c]1ccccc1)([c]1ccccc1)[c]1ccccc1)[S][Sn]([c]1ccccc1)([c]1ccccc1)[c]1ccccc1`, the growth inhibition in test [1] (setting [7]) is 97% (active); in test [1] (setting [8]), 93% (active); in test [1] (at 50.0 µM), 89.8% (active); in test [2] (setting [7]), 98% (active); in test [2] (setting [8]), 96% (active); in test [2] (at 50.0 µM) it was 90.8% (active). Further, the growth inhibition was 97% (active) in test [3] (setting [7]); 94% (active) in test [3] (setting [8]); 91.5% (active) in test [3] (at 50.0 µM); 96% (active) in test [4] (setting [7]); 93% (active) in test [4] (setting [8]); 87.9% (active) in test [4] (at 50.0 µM). The growth inhibition was 98% (active) in test [5] (setting [7]); 94% (active) in test [5] (setting [8]); 90% (active) in test [5] (at 50.0 µM); 98% (active) in test [6] (setting [7]); 91% (active) in test [6] (setting [8]); 89.8% (active) in test [6] (at 50.0 µM).
Regarding `CN(C)c1nc(NNS(=O)(=O)c2ccc(N)cc2)nc(N(C)C)n1`, the growth inhibition in test [1] (setting [7]) was 1%; in test [1] (setting [8]) it was -17%; in test [1] (at 50.0 µM) it was -27.1%; in test [2] (setting [7]) it was 2%; in test [2] (setting [8]) it was -1%; in test [2] (at 50.0 µM), 7.55%. Besides, the growth inhibition in test [3] (setting [7]) is 1%; in test [3] (setting [8]), -72%; in test [3] (at 50.0 µM) it was -5.75%; in test [4] (setting [7]) it was 2%; in test [4] (setting [8]), -6%; in test [4] (at 50.0 µM), 55%. Besides, the growth inhibition in test [5] (setting [7]) is -6%; in test [5] (setting [8]), -8%; in test [5] (at 50.0 µM), -12.3%; in test [6] (setting [7]) it was -1%; in test [6] (setting [8]), 0%; in test [6] (at 50.0 µM) it was 3.85%.
`CCCCCCCCCCCCCCCCCC(=O)OCC(COC(=O)CCCN)OC(=O)CCCN` (configuration not stated): the growth inhibition in test [1] (setting [7]) is 18%; in test [1] (setting [8]), 99% (active); in test [1] (at 50.0 µM) it was 98.7% (active); in test [2] (setting [7]), 9%; in test [2] (setting [8]) it was 99% (active); in test [2] (at 50.0 µM) it was 97.5% (active). Moreover, the growth inhibition in test [3] (setting [7]) was 3%; in test [3] (setting [8]), 99% (active); in test [3] (at 50.0 µM) it was 98% (active); in test [4] (setting [7]), 5%; in test [4] (setting [8]), 96% (active); in test [4] (at 50.0 µM), 69%. Further, the growth inhibition in test [5] (setting [7]) was 5%; in test [5] (setting [8]), 99% (active); in test [5] (at 50.0 µM), 98.6% (active); in test [6] (setting [7]) it was 32%; in test [6] (setting [8]) it was 99% (active); in test [6] (at 50.0 µM), 97.5% (active).
For `COc1ccc(OC)c(C(Cc2ccnc3ccccc23)Cc2ccnc3ccccc23)c1`, the growth inhibition is 1% in test [1] (setting [7]); 97% (active) in test [1] (setting [8]); 99% (active) in test [1] (at 50.0 µM); -14% in test [2] (setting [7]); 97% (active) in test [2] (setting [8]); 99.2% (active) in test [2] (at 50.0 µM). Further, the growth inhibition in test [3] (setting [7]) was 3%; in test [3] (setting [8]) it was 99% (active); in test [3] (at 50.0 µM), 99% (active); in test [4] (setting [7]), 1%; in test [4] (setting [8]) it was 99% (active); in test [4] (at 50.0 µM) it was 98.6% (active). The growth inhibition in test [5] (setting [7]) was 10%; in test [5] (setting [8]), 98% (active); in test [5] (at 50.0 µM), 98.8% (active); in test [6] (setting [7]), -3%; in test [6] (setting [8]), 97% (active); in test [6] (at 50.0 µM), 98.8% (active).
Regarding `CC(=O)/C=C1\C(=O)Nc2ccccc21`, the growth inhibition in test [1] (setting [7]) is 20%; in test [1] (setting [8]) it was 97% (active); in test [1] (at 50.0 µM), 85.1% (active); in test [2] (setting [7]) it was 10%; in test [2] (setting [8]), 100% (active); in test [2] (at 50.0 µM), 91.6% (active). For the same compound, the growth inhibition in test [3] (setting [7]) was 16%; in test [3] (setting [8]), 92% (active); in test [3] (at 50.0 µM) it was 91.7% (active); in test [4] (setting [7]), 26%; in test [4] (setting [8]) it was 95% (active); in test [4] (at 50.0 µM), 32.9%. For the same compound, the growth inhibition in test [5] (setting [7]) was 12%; in test [5] (setting [8]) it was 99% (active); in test [5] (at 50.0 µM), 87.7% (active); in test [6] (setting [7]) it was 14%; in test [6] (setting [8]), 99% (active); in test [6] (at 50.0 µM) it was 78.7% (active).
Turning to `Cc1ccc(S(=O)(=O)Oc2ccc3oc4c(CO)ccc(NCCN(C)C)c4c(=O)c3c2)cc1`, the growth inhibition in test [1] (setting [7]) is 3%; in test [1] (setting [8]), 5%; in test [1] (at 50.0 µM) it was 16.6%; in test [2] (setting [7]), 0%; in test [2] (setting [8]), -32%; in test [2] (at 50.0 µM), -17.6%. The growth inhibition is 2% in test [3] (setting [7]); 16% in test [3] (setting [8]); 97.8% (active) in test [3] (at 50.0 µM); 1% in test [4] (setting [7]); 7% in test [4] (setting [8]); -2.35% in test [4] (at 50.0 µM). Further, the growth inhibition in test [5] (setting [7]) was 3%; in test [5] (setting [8]), 4%; in test [5] (at 50.0 µM), -9.25%; in test [6] (setting [7]), 3%; in test [6] (setting [8]) it was 14%; in test [6] (at 50.0 µM), 43%.
